Assay outcomes as filed in PubChem.
Most compounds without a hit are left out; they make up all but 12% or so of the library.
G9a inh – qHTS Assay for Inhibitors of Histone Lysine Methyltransferase G9a | AID 504332, 2011 | 350,000 tested, 8.8% active | G9a H3K9 monomethylation, AlphaScreen, 2 h | Potency, µM (top dose mostly 102 µM), for the others: top-dose activity, negative = inhibition, most hits filed as inhibitors | Histone-lysine N-methyltransferase EHMT2 (Homo sapiens), Q96KQ7; also: % is scaled to controls: 0 for no effect and ±100 for the full control effect; nearly all actives have a fitted effect of over 75% in size
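Readings reflect AlphaScreen signal from monomethyl-H3K9 antibody detection. HMT at 20 nM; substrate b-H3K9 500 nM; cofactor SAM 20 uM; 2 h RT reaction; compounds tested as titrations in qHTS with 15 min preincubation.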
JMJD2A Tudor – qHTS Assay for Inhibitors of JMJD2A-Tudor Domain. AID 504339, 2011. Lysine-specific demethylase 4A (Homo sapiens), O75164. 390,000 tested, 4.4% active. AlphaScreen JMJD2A-Tudor / H3K4me3 peptide binding. Potency, µM (top dose mostly 114 µM), without a hit: top-dose activity change, negative = inhibition, usual class: inhibitors; also: % is scaled to controls: 0 for no effect and ±100 for the full control effect; nearly all actives have a fitted effect of over 50% in size
Target sequence (O75164 whole entry, looked up, the tested form may be a part): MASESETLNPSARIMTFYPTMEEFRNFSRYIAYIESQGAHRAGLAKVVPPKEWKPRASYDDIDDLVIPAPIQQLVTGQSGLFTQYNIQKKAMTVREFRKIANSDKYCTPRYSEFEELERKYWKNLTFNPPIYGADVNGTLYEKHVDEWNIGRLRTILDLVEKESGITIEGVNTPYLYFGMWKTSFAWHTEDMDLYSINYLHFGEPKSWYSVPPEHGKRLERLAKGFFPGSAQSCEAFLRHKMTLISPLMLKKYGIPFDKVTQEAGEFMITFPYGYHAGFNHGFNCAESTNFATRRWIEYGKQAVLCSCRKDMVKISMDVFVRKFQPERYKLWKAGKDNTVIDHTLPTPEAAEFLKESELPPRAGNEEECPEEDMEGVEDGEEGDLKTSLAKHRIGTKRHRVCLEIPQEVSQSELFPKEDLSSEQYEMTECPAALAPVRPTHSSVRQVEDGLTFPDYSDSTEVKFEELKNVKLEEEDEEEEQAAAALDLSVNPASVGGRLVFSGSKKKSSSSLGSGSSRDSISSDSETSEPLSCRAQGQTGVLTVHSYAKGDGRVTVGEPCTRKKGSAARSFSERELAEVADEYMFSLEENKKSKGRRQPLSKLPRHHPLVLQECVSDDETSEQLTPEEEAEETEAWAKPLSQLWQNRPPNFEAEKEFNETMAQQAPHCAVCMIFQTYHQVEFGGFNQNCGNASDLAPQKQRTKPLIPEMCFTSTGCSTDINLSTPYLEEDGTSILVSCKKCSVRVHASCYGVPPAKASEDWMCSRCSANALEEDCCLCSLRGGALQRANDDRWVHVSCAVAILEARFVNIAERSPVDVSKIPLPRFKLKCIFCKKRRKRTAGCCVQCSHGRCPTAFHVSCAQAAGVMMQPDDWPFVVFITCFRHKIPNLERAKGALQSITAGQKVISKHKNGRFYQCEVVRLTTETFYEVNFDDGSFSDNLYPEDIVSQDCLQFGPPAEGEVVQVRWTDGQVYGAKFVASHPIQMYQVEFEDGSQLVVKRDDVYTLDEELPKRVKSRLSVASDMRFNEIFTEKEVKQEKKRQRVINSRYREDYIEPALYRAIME
Sfp PPTase inh – qHTS Assay for Inhibitors of Bacillus subtilis Sfp phosphopantetheinyl transferase (PPTase) | 4'-phosphopantetheinyl transferase ffp (Bacillus subtilis), Q9F4F7 | Biochemical Sfp PPTase activity, qHTS | Potency, µM, without a hit: largest response in the series, negative = inhibition, hits mostly inhibitors | 310,000 tested, 3.5% active | AID 1490, 2009;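 also: the enzyme is Sfp with the accession as filed and its product quenches rhodamine fluorescence; 0% = enzyme reaction without inhibitor and -100% = no enzyme wells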
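Step 1, compound plus 15 nM Sfp-PPTase, 15 min, room temperature. Step 2, add rhodamine-CoA (5 uM) and BHQ-2-YbbR (12.5 uM). Step 3, read 525/598 nm fluorescence at 0 and 30 min.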
HP1b chromo inh – HTS for Inhibitors of HP1-beta Chromodomain Interactions with Methylated Histone Tails; AlphaScreen HP1-beta / biotin-H3K9me3 peptide binding; Potency, µM (titrated, usually from 114 µM), for inactives: at the top dose activity change, negative = inhibition, usual class: inhibitors; 390,000 tested, 0.56% active; also: nearly all actives have a fitted effect of over 70% in size
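Compound inhibition of the preformed complex between 50 nM HP1-beta and 50 nM biotinylated H3K9me3 peptide was read by AlphaScreen. Buffer was PBS pH 7.4 with 0.01% Tween-20. Incubations ran 30 min at room temperature, with 10 ug/mL donor/acceptor beads.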
BAZ2B block – qHTS Assay for Inhibitors of BAZ2B | AlphaScreen BAZ2B-H3K14Ac peptide displacement | Potency, µM (highest dose often 114 µM), for inactives: top-dose activity change, negative = inhibition, actives largely listed as inhibitors | 360,000 tested, 4.4% active; also: % is scaled to controls: 0 for no effect and ±100 for the full control effect; nearly all actives have a fitted effect of over 60% in size
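Inhibition is scored as reduced AlphaScreen emission. The BAZ2B/b-H3(5-23)K14Ac complex (50 nM each) in PBS pH 7.4, 0.01% Tween-20 meets compound (up to 110 uM) for 30 min at RT before bead addition.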
Starred values were filed as active, the others as inactive; ? = inconclusive; . = not tested or not shown; [ ] = another dose, or the depositor's remark. Calls follow the shape of the dose curve; as a rule, active = well fitted curve in the direction sought with a large enough effect; inconclusive = small, poorly fitted or top-dose-only effect, or another doubt; inactive = no such curve, though single readings can be large; an effect the other way counts as inactive or inconclusive. Potency is read from the fitted curve at half-maximal effect.

SMILES	G9a inh	JMJD2A Tudor	Sfp PPTase inh	HP1b chromo inh	BAZ2B block
C/C(CC(=O)Nc1ccc(C)c(Cl)c1)=N\NC(=O)c1cccc(O)c1	.	-8%	-1%	41%	-16%
O=C1CCC(=O)N1OCCOc1ccc2c(c1)CCC2	-28%[12.7 µM]	-8%	6%	41%	10%
O=[N+]([O-])c1ccc(Nc2ccccc2)c2nonc12	45µM*	56µM*	-8%	?	40µM*
FC(F)(F)c1cnc(NNC(=S)Nc2ccccc2Cl)c(Cl)c1	40µM*	-27%	3%	-19%	7%
C(=C/c1ccccc1)/CN1CCN(C(c2ccccc2)c2ccccc2)CC1	?	.	15%	.	.
O=C(NCCCN1CCN(c2cccc(Cl)c2)CC1)c1sc2ncccc2c1-n1cccc1	-45%[59 µM]	32µM*	.	-21%[57 µM]	35µM*
O=C(Oc1ccc(=O)n(-c2ccccc2)n1)c1ccc(F)cc1	?	-5%	3%	75%	-27%
Cc1cc(O)c(C(C)C)cc1N=Cc1ccccc1O	5.6µM*	?	14µM*	-17%[57 µM]	?
CCOc1ccc(-n2c(C)cc(C(=O)CCl)c2C)cc1	45µM*	?	-1%	?	-22%
O=C(NCCNC(=O)c1ccccc1[N+](=O)[O-])c1ccccc1[N+](=O)[O-]	.	-4%	.	25%	.
C[C@@H]1CN([C@H](C)CO)C(=O)c2cccc(NS(=O)(=O)c3ccccc3)c2O[C@H]1CN(C)C	.	-7%	.	37%	.
O=C1C(c2ccccc2)=[N+]([O-])c2ccccc21	-11%[2.33 µM]	25µM*	.	?	10µM*
CN(C)c1ccc(/C=N/OC(=O)Nc2ccccc2)cc1	-12%	-34%	1%	-6%	71µM*
Cc1cnc(NC(=O)Nc2ccc(Cl)cc2)s1	50µM*	-10%	10%	22%	16%
COc1ccc(CCNC(=O)c2cc(=O)[nH]c3ccc(S(=O)(=O)N4CCCCC4)cc23)cc1OC	-2%[59 µM]	-24%	.	18%	1%
CCN1CCN(c2nc(Nc3cccc(OC)c3)nc(N)c2[N+](=O)[O-])CC1	24%[2.33 µM]	?	17%	6%	-17%
COc1ccc(-c2nc(-c3cccs3)c(-c3cccs3)[nH]2)cc1O	?	?	2%	-39%	45µM*
CCCCNc1cc(N2CCN(C3CCCCC3)CC2)c2noc3c2c1C(=O)c1ccccc1-3	?	?	.	-22%	5µM*
CCCSc1nnc(NC(=O)CSc2sc3c(O)cc(=O)[nH]c3c2C#N)s1	11µM*	56µM*	?	-30%	40µM*
CS(=O)(=O)c1cc([N+](=O)[O-])c(Sc2nc3ccccc3[nH]2)c([N+](=O)[O-])c1	?	?	13µM*	?	-29%
Cc1oc(-c2ccc(F)cc2)cc1-c1nn2c(-c3ccoc3C)nnc2s1	?	89µM*	40µM*	?	35µM*
O=C(CSc1nc2ccccc2[nH]1)NCCc1ccc(Cl)cc1	18%[59 µM]	-27%	10%	21%	0%
COc1ccc2[nH]c(=O)c(CN(Cc3ccco3)C(c3nnnn3Cc3ccccc3)C(C)C)cc2c1 (configuration not stated)	-14%	-13%	-7%	21%	?
Cc1ccc(-c2csc(N)n2)cc1	.	-34%	.	-17%	.
CN(CC(=O)Nc1ccccc1Cl)C(=O)COC(=O)c1ccc([N+](=O)[O-])s1	.	-8%	.	16%	.
SMILES	G9a inh	JMJD2A Tudor	Sfp PPTase inh	HP1b chromo inh	BAZ2B block
COc1cc(C(=S)N2CCOCC2)cc(Br)c1OS(=O)(=O)c1ccccc1	.	?	7%	9%	4%
Cc1cc(Cl)cc(Cl)c1OCCCCN(C)C	8.9µM*	45µM*	-7%	?	-35%
Cc1nn(-c2ccccc2)c(Cl)c1C(=O)OCC(=O)NCCc1ccc(S(N)(=O)=O)cc1	50µM*	-17%	.	21%	-24%
O=C(CCCc1cccs1)Nc1nccs1	7%	-2%	4%	47%	-1%
Cc1ccc2sc(N(CCCN(C)C)C(=O)c3ccc(S(=O)(=O)N(C)C)cc3)nc2c1C	?	-4%	-1%	31%	.
COC(=O)c1cn(C)c2ccc(S(=O)(=O)N3CCOCC3)cc2c1=O	9%	1%	17%	27%	-14%
COc1ccc(-c2cc(-c3nnc(COC(=O)c4ccncc4)o3)c3ccccc3n2)cc1OC	26%	33%	5%	78%	6%
CC(C)(C)C(=O)Nc1ccc2c(c1)C(=O)C(=O)c1ccccc1-2	.	5%	.	42%	.
COc1cc(NC(=O)C(NS(=O)(=O)c2ccc3c(c2)CCCC(=O)N3)C(C)C)cc(OC)c1 (configuration not stated)	-3%[59 µM]	-13%	.	15%	-6%
CC(C)C(=O)N1CCC(n2nccc2NC(=O)CCc2ccccc2)CC1	2%	25µM*	4%	9%	-2%[57.1 µM]
COc1cc(/C=C/C(=O)O)cc(S(=O)(=O)N2CCc3ccccc3C2)c1OC	89µM*	-5%	-3%	32%	-36%
Cc1cccc(N2CCN(C(=O)CSc3ccsc3[N+](=O)[O-])CC2C)c1 (configuration not stated)	?	?	-7%	-36%	40µM*
CCOC(=O)N1CCC(NC(=O)c2ccc3c(c2)N(C)CCS3)CC1	?	?	25µM*	13%	-5%
O=C(c1cccs1)c1coc2ccc(O)c(CN(CCO)CCO)c12	40µM*	-13%	-4%	11%	-2%
COc1cc(-c2cc(-c3ccccc3)nc(SCC(=O)O)c2C#N)cc(OC)c1OC	50µM*	-8%	-18%	-18%	0%
Cn1cc(C(=O)N2CCCCC2)c(=O)c2cc(S(=O)(=O)N3CCCC3)ccc21	17%	-17%	14%	22%	-17%
COc1cc(-c2nc3ccc(Cl)cn3c2Nc2ccc3c(c2)OCO3)ccc1O	13µM*	32µM*	.	?	.
CCOC(=O)C(NC(=O)c1ccccc1Cl)(Nc1sc2c(c1C(N)=O)CCC2)C(F)(F)F (configuration not stated)	28µM*	-20%	?	17%	-1%
COc1ccc(C2=NN(c3nc(-c4ccc(CNC(C)=O)cc4)cs3)C(c3ccco3)C2)cc1 (configuration not stated)	?	-23%	?	37%	-20%
CCOc1cccc(C2/C(=C(\O)c3ccc4c(c3)OCCO4)C(=O)C(=O)N2Cc2ccncc2)c1 (configuration not stated)	-10%	-14%	13%	26%	-16%[57.1 µM]
